Reference: article PMC13494018
A number with no mark means an inactive call. The rule behind the calls is not given here.

B1: design_610_f34cc193-997c-4684-af32-2a8002718429_692_dldesign_0_cycle1_af2pred (protein)
chain: SAARAAAAAAVHAKVYAVLEKQAEEALKKAAEVAKKLGDEKFYKEAKKEAEEAKKLAKESPGEGLKAITELKQKVKEAAKKAEA
B2: design_610_f34cc193-997c-4684-af32-2a8002718429_895_dldesign_0_cycle1_af2pred (protein)
chain: SSAEALARRTAEAMVRLAERRIREAAEEGLEKARETAEKWARFAEEALPPEVGAETAKRIREAAERIVRRKEEE
B3: design_610_f34cc193-997c-4684-af32-2a8002718429_532_dldesign_0_cycle1_af2pred (protein)
chain: MPQAEQAAQAAAKSGESLMKLAESIWSSTPEYRKAHKESILGALEVARDLYEYAAKQGGEEYKKKAEEAKAKYKEVKETL
B4: design_610_f34cc193-997c-4684-af32-2a8002718429_328_dldesign_0_cycle1_af2pred (protein)
chain: MEAAKAAVEAARAEADALLAAAEASPDPGEATALAVDALRTVSAARREIEATYGPEAGALADAVLAEVRARVAALNRRLIA
B5: design_610_f34cc193-997c-4684-af32-2a8002718429_824_dldesign_0_cycle1_af2pred (protein)
chain: DALVAEARRLLQEAARLLGTGSAAYIAGDKAAAVAAFKEAIGLAKKALELAKAAGDEALAASAQGLIELAEGLLAAAEA
B6: design_610_f34cc193-997c-4684-af32-2a8002718429_742_dldesign_0_cycle1_af2pred (protein)
chain: MERAEKLIEKVKEIASLPKSKEEEQEELALKVAEEAAKLTPEEQQKVIQAMLEYAEKSGSTALLRGANRIFAA
B7: design_610_f34cc193-997c-4684-af32-2a8002718429_661_dldesign_0_cycle1_af2pred (protein)
chain: AKAQAEAQLAQGQKLLEQAKKNLASGKNAVAALSNARGAYVLFQGAAYIAAKTDPELAKKAKEAAKQAEELAKQAQAAIAAA
B8: design_610_f34cc193-997c-4684-af32-2a8002718429_1045_dldesign_0_cycle1_af2pred (protein)
chain: MTPGELGELALEALRLAAEAARLAAEDPRFAPAAAAFRAAFIEIARGGDPEEALRLYEEGLRLYEAALAAWRAA
B9: design_610_f34cc193-997c-4684-af32-2a8002718429_489_dldesign_0_cycle1_af2pred (protein)
chain: EKEKKIKELLEKGLEKMKKAAELTGDPGMQTYLKMAENNVKTNSPKDAAKINAELAKIAAGHAASLDPEAAKLVEEAYKLFKEAAKL
B10: design_610_f34cc193-997c-4684-af32-2a8002718429_868_dldesign_0_cycle1_af2pred (protein)
chain: DALAKAQKQAKATAEEAKKKAEEAKAAGNSAAAQMYENGAKVAEEGAKGDLKTVKAAIERGKTLIKAGDAIAAA
B11: design_610_f34cc193-997c-4684-af32-2a8002718429_285_dldesign_0_cycle1_af2pred (protein)
chain: LAAEVAAAEAAAAAAAAAAKALGATATAAALRAMAEDAARSTPEEAAAARDFAEAMLTVLTARLAAAKAAAA
B12: design_610_f34cc193-997c-4684-af32-2a8002718429_954_dldesign_0_cycle1_af2pred (protein)
chain: MEEAKEKAEEAKKEAKEAIEKLRKVAEKAKAHPDGAEIQRRVDIAVAAVKGLLKNAEASPNPEDSLKIYEVAKELAEAERERVEAILK
B13: design_610_f34cc193-997c-4684-af32-2a8002718429_743_dldesign_0_cycle1_af2pred (protein)
chain: EEEEKKKKAKEYVEKAKKLAEQAAKSTVEQAHQYLGQAVELAAKVHELGVLPEEANKVLAQASANALALA
B14: design_610_f34cc193-997c-4684-af32-2a8002718429_113_dldesign_0_cycle1_af2pred (protein)
chain: AAAAAAAAEKAAAVAAIKEIAEAAKAHAATVGFRALAASAATVVRLAEQGLWTPEGVKKALEVLKAIYEAELAALKAAAA
B15: design_610_f34cc193-997c-4684-af32-2a8002718429_921_dldesign_0_cycle1_af2pred (protein)
chain: AEAVAVAAMLGLLRNAADHPESAEKLAEIARDMALATGVPAEKVKEVFEEGARYAREKGNEEAAKIIEEKGEEAVKAAKAA
B16: design_610_f34cc193-997c-4684-af32-2a8002718429_291_dldesign_0_cycle1_af2pred (protein)
chain: AEERAKELAEELKELLAKAVADPSKAGEYLGRALELLAELQALAAEHPEVAPYAEEAHRALGAGNKALLAAIAA
B17: design_610_f34cc193-997c-4684-af32-2a8002718429_112_dldesign_0_cycle1_af2pred (protein)
chain: MEEVKEEVIKVIEEAAAKAKKAIEADPSTAWAHASAAYATASKAIIANAPKLSPEEMTEVGEVFLKNMKELTEHAKAVAAA
B18: design_610_f34cc193-997c-4684-af32-2a8002718429_136_dldesign_0_cycle1_af2pred (protein)
chain: SLNGTAGAGIVELLKALAEAQKWKALDPEFFGAAAKEIAAETAAAAQAAVAGDYEAAIAEVKAGKAVAEKAKKHAAEIA
B19: design_610_f34cc193-997c-4684-af32-2a8002718429_938_dldesign_0_cycle1_af2pred (protein)
chain: SPQAELDAFLGETLETSREISAILEKNRDKVPEEVRNKISDLLNKALSYASKAALGVDPEGAAKAKKYLEEAKKLTEEAVKLA

Molecular target: CD276, Q5ZPR3
Sequence (Q5ZPR3 whole entry): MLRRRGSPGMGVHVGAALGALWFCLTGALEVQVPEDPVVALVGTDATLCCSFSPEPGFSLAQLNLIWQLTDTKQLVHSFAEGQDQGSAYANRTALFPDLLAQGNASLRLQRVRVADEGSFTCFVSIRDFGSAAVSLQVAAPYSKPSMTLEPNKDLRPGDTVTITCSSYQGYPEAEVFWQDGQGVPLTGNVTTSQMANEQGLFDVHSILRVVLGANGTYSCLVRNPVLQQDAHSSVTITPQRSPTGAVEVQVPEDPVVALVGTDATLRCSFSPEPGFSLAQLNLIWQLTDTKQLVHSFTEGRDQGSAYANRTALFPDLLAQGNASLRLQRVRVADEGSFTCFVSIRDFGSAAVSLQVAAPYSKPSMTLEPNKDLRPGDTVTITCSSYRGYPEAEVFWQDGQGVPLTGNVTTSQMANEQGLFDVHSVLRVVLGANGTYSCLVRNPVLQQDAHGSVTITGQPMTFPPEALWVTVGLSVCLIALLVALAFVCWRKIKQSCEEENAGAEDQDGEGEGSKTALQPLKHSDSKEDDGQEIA

Row | Binder | binding in a display sort
1 | B1 | not found
2 | B2 | not found
3 | B3 | not found
4 | B4 | not found
5 | B5 | not found
6 | B6 | not found
7 | B7 | not found
8 | B8 | not found
9 | B9 | not found
10 | B10 | not found
11 | B11 | not found
12 | B12 | not found
13 | B13 | not found
14 | B14 | not found
15 | B15 | not found
16 | B16 | not found
17 | B17 | not found
18 | B18 | not found
19 | B19 | not found
